Screening results from PubChem BioAssay.
This is a sample that favours compounds with a hit; in the whole collection about 9.3% have one here.
FLuc modulator – counter-screen for miR-21 project: firefly luciferase inhibitors or activators; P08659; purified FLuc, Km substrates, luminescence inhibition; Potency, µM (titrated, usually from 57.5 µM), usual class: inhibitors; 6.9% of 360,000 active; further: nearly all actives have a fitted effect of over 55% in size
Target sequence (P08659 whole entry, looked up): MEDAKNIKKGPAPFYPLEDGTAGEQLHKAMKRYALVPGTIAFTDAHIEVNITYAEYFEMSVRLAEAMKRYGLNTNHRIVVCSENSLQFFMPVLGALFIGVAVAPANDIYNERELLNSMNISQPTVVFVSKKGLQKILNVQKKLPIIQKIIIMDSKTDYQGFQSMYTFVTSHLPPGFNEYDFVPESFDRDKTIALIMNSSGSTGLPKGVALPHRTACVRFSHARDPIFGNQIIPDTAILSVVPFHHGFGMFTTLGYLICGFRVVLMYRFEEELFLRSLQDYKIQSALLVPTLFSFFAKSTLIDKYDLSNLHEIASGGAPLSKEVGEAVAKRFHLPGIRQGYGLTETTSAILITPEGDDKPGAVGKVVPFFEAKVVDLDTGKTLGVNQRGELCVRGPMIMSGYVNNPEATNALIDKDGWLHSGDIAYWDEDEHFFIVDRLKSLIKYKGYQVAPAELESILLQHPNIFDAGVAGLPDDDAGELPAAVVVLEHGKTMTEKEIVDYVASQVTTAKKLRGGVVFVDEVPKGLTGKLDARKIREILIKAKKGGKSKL
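Biochemical qHTS of compounds, final roughly 60 µM downward over six points, against 10 nM purified firefly luciferase using Km concentrations of substrates (10 uM D-luciferin, 10 uM ATP) in Tris acetate pH 7.5 buffer; luminescence output.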
ELG1 genotoxic – inducers of genotoxicity in HEK293T ELG1-luciferase cells; 1.3% of 330,000 active; HEK293T ELG1-luciferase reporter, luminescence, 16 h; Potency, µM (series often up to 46 µM), hits mostly activators; further: nearly all actives have a fitted effect of over 60% in size
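Reporter readout depends on ELG1 protein level, which increases with genetic stress. After 16 hr compound exposure at 37 °C, luciferase activity was quantified using ONE-Glo.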
NPC1 prom act – NPC1 promoter activation. Huh7 NPC1 promoter luciferase reporter, 24 h. Potency, µM (titrated, usually from 9.22 µM), most hits filed as activators. 2.4% of 320,000 active; further: nearly all actives have a fitted effect of over 60% in size
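Luciferase expression driven by the NPC1 promoter was measured in stably transfected Huh7 cells after a 24 h compound incubation, using a luciferase reagent and a luminescence read.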
Rab9 promoter act – activates the Rab9 promoter; 2.8% of 320,000 active; AID 485297; Potency, µM (doses to about 9.22 µM), most hits filed as activators; Huh7 Rab9 promoter-luciferase reporter, luminescence, 24 h; further: nearly all actives have a fitted effect of over 60% in size
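Promoter activation is measured as luciferase luminescence in Huh7 cells stably transfected with a Rab9 promoter–luciferase construct, following 24 h compound exposure at 37 °C and 10 min reagent incubation at ambient temperature.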
SMN2 splice enh – enhancers of SMN2 splice variant expression. HEK293 SMN2-luciferase splicing reporter, luminescence, 30-36 h. Potency, µM (titrated, usually from 46.1 µM), hits mostly activators. 2.8% of 210,000 active; further: nearly all actives have a fitted effect of over 55% in size
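HEK293 cells carry an SMN2 […]–luciferase reporter in which exon 7 inclusion puts luciferase in frame. Cells were plated 10-12 h before compound addition, then incubated 30-36 h at 37C. ONE-Glo luminescence was read; sodium butyrate at 4.5 mM final served as control.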
ELG1 DNA repair – ELG1-dependent DNA repair inhibition | HEK293T ELG1-luciferase reporter, luminescence, 16 h; DNA damage induced by 5-fluorouridine | Potency, µM (top dose mostly 46.1 µM), actives largely listed as inhibitors | 2.3% of 330,000 active; further: nearly all actives have a fitted effect of over 55% in size
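Quantitative HTS, concentration-response format. 2,000 cells/well co-treated with 5-fluorouridine and compound, 16 hr in 5% CO2 at 37 °C; ONE-Glo luminescence read after 30 min.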
A number is an active result; [ ] = remark or other dose. The call rests on the fitted dose curve; in most records, active means well fitted curve in the direction sought with a large enough effect; inconclusive means small, poorly fitted or top-dose-only effect, or another doubt; inactive means no such curve, though single readings can be large; an effect the other way counts as inactive or inconclusive.

For Cn1c(=O)c2c(nc(Br)n2Cc2ccccc2Cl)n(C)c1=O the results were FLuc modulator inactive, ELG1 genotoxic inactive, NPC1 prom act inactive, Rab9 promoter act inactive, SMN2 splice enh inactive and ELG1 DNA repair inactive.
Cc1nnc2ccc(-c3ccc(NS(=O)(=O)c4ccccc4F)cc3)nn12 was read as FLuc modulator inactive, ELG1 genotoxic 21µM, NPC1 prom act inactive, Rab9 promoter act inactive and ELG1 DNA repair inconclusive.
Screening N/C(=N\OCC(=O)Nc1ccccc1)c1nonc1N returned FLuc modulator inactive, ELG1 genotoxic inactive, NPC1 prom act inactive, Rab9 promoter act inactive, SMN2 splice enh inactive and ELG1 DNA repair inconclusive.
Screening Cc1cc(C)cc(NC(=O)CN2C(=O)CSc3ccc(S(=O)(=O)N(C)C)cc32)c1 returned FLuc modulator inactive.
For CC(C)(C)c1cccc(Cn2nnc3ccccc32)c1O the results were FLuc modulator inactive, ELG1 genotoxic inactive, NPC1 prom act inactive, Rab9 promoter act inactive and ELG1 DNA repair inactive.
C/C(=N/OC(=O)C1CC1c1ccccc1)c1ccccc1 (configuration not stated) was read as FLuc modulator 19µM, ELG1 genotoxic inconclusive, NPC1 prom act inactive, Rab9 promoter act inactive, SMN2 splice enh inactive and ELG1 DNA repair inactive.
O=C(NNC(=O)c1ccccc1Cl)c1cccs1 was read as FLuc modulator inactive, ELG1 genotoxic inactive, NPC1 prom act inactive, Rab9 promoter act inactive, SMN2 splice enh inactive and ELG1 DNA repair inconclusive.
`CSc1ncc(Cl)c(C(=O)Nc2c(C(=O)c3ccc(Cl)cc3)oc3ccccc23)n1` gave FLuc modulator inactive and SMN2 splice enh inactive.
Screening COc1cccc(CNC(=O)COC(=O)c2cccc(S(=O)(=O)N3CCCC3)c2)c1 returned FLuc modulator inactive, ELG1 genotoxic inactive, NPC1 prom act inactive, Rab9 promoter act inactive and ELG1 DNA repair inactive.
For CCOC(=O)c1c(S(=O)(=O)N2CCCC(C(=O)Nc3cccc(C#N)c3)C2)c(C)n(C)c1C (configuration not stated) the results were FLuc modulator inactive.
O=C(OCc1cc(=O)n2ccsc2n1)c1ccc(O)cc1O was read as FLuc modulator inconclusive, ELG1 genotoxic inconclusive, NPC1 prom act inconclusive, Rab9 promoter act inactive and ELG1 DNA repair inconclusive.
Screening O=C(NC(=S)Nc1cc(-c2nc3ccccc3[nH]2)ccc1Cl)c1ccc2c(c1)OCO2 returned FLuc modulator 6.75µM, ELG1 genotoxic inactive, NPC1 prom act inactive, Rab9 promoter act inactive, SMN2 splice enh inactive and ELG1 DNA repair inconclusive.
`C[n+]1c(/C=C/c2ccc3c(c2)OCO3)ccc2ccccc21` gave FLuc modulator 10.7µM, ELG1 genotoxic inconclusive, NPC1 prom act inactive, Rab9 promoter act inactive, SMN2 splice enh inactive and ELG1 DNA repair inconclusive.
For Cc1ccc2nc(-c3cccc(Br)c3)cc(C(=O)NC3=NCCS3)c2c1 the results were FLuc modulator 5.4µM, ELG1 genotoxic inactive, NPC1 prom act inactive, Rab9 promoter act inactive, SMN2 splice enh inactive and ELG1 DNA repair 21µM.
Screening c1ccc2sc(SN3CCOCC3)nc2c1 returned FLuc modulator 24µM, ELG1 genotoxic inactive, NPC1 prom act inactive, Rab9 promoter act inactive, SMN2 splice enh inactive and ELG1 DNA repair inactive.
Cc1nc(SCC(=O)c2cccs2)c2oc3ccccc3c2n1 was read as FLuc modulator 9.5µM, ELG1 genotoxic inconclusive, NPC1 prom act inconclusive, Rab9 promoter act 4µM, SMN2 splice enh 10µM and ELG1 DNA repair inconclusive.
For Cc1csc(=O)n1CC(=O)OCc1cccc2ccccc12 the results were FLuc modulator 15µM, ELG1 genotoxic inconclusive, NPC1 prom act inactive, Rab9 promoter act inactive, SMN2 splice enh inactive and ELG1 DNA repair inconclusive.
